NTMT1 inhibitor: Primary qHTS for Inhibitors of N-terminal methyltransferase 1 (NTMT1): MTaseGlo Assay; N-terminal Xaa-Pro-Lys N-methyltransferase 1 (Homo sapiens), Q9BV86; NTMT1 MTase-Glo SAH luminescence, purified enzyme; Potency, µM (series often up to 114 µM), most hits filed as inhibitors; 59,000 compounds, 2.5% hits; AID 1645870, 2021; note: nearly all actives have a fitted effect of over 65% in size
Target sequence (Q9BV86 whole entry, looked up): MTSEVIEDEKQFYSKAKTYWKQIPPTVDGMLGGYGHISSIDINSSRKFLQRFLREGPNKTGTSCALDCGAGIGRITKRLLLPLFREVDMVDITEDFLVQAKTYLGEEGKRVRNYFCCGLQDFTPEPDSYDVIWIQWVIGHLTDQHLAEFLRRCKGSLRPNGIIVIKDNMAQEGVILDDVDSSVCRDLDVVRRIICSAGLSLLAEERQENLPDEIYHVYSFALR
SKOV3 invasion: Primary qHTS assay for Inhibitors of ovarian cancer metastasis using an organotypic tumor microenvironment (TME) model; SKOV3ip1-GFP adhesion/invasion on 3D omental model, fluorescence; Potency, µM (doses to about 45.8 µM), usual class: inhibitors; 46,000 compounds, 0.1% hits; AID 1963576, 2024; note: nearly all actives have a fitted effect of over 65% in size
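A 3D layer of primary human omental fibroblasts, mesothelial cells, fibronectin and collagen I, grown 48 hr, received SKOV3ip1-GFP cells in serum-free medium plus compounds at 0.36-46 umol/L. After 2 hr RT and 16 hr 37 C, fixed adherent GFP cells were counted; normalized to DMSO and tomatine.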
TSG101-PTAP inh: qHTS Validation Assay for Inhibitors of HIV-1 Budding by Blocking the Interaction of PTAP/TSG101: Sytravon Library Screen | Tumor susceptibility gene 101 protein (Homo sapiens), Q99816 | Fluorescence polarization, FITC-PTAP peptide/Tsg101, 20 min | Potency, µM (titrated, usually from 115 µM), actives largely listed as inhibitors | 44,000 tested, under 10 active | AID 1347069, 2019
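Fluorescence polarization: Tsg101 binding domain (10 uM final) in 10 mM HEPES pH 7.5, 0.15 M NaCl, 0.01% Tween 20, 3 mM EDTA, 0.1 mM TCEP; compounds pinned; FITC-PTAP peptide 50 nM final; 20 min, r.t.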
B2AR arrestin ag: qHTS assay of beta-arrestin-biased ligands of beta2-adrenergic receptor: NCGC Sytravon Library Screen | Beta-2 adrenergic receptor (Homo sapiens), P07550 | HTLA Tango cells, beta-arrestin recruitment, luciferase luminescence, 18 h | Potency, µM (highest dose often 46.1 µM), most hits filed as activators | 44,000 tested, under 10 active | AID 1347077, 2019
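Ligand-induced beta-arrestin recruitment to recombinant beta2-AR is measured via a tTA-driven luciferase reporter in Tango cells after 18 hr compound exposure at 37 degrees C. Concentrations span up to 46 microM.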
GALK inh: qHTS Assay for Inhibitors of Human Galactokinase (GALK): NCGC Sytravon Library Screen; P51570; recombinant GALK, Kinase-Glo ATP luminescence, 1 h; Potency, µM (titrated, usually from 57.5 µM), usual class: inhibitors; 44,000 tested, under 10 active
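Luminescent ATP-depletion readout (Kinase-Glo Plus, 10 min) after 1 h RT reaction of 5 nM GALK, 35 uM ATP, 100 uM galactose, pH 8.0 HEPES buffer. Decreased kinase activity scored as inhibition.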
GPR32 ag: qHTS for Agonists of Human Resolvin D1 Receptor DRV1; Probable G-protein coupled receptor 32 (Homo sapiens), O75388; CHO-K1 GPR32 beta-arrestin PathHunter luminescence, 90 min; zero percent set by DMSO-only wells; activation, % at 76.9 µM; 48,000 compounds, 2.5% hits;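 active = activation of at least 60% and not above a set upper limit, about 1 call in 100 departs from these limits; inconclusive = activation of 40% to 60%, or above that upper limit; inactive = activation under 40%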
Target sequence (O75388 whole entry, looked up): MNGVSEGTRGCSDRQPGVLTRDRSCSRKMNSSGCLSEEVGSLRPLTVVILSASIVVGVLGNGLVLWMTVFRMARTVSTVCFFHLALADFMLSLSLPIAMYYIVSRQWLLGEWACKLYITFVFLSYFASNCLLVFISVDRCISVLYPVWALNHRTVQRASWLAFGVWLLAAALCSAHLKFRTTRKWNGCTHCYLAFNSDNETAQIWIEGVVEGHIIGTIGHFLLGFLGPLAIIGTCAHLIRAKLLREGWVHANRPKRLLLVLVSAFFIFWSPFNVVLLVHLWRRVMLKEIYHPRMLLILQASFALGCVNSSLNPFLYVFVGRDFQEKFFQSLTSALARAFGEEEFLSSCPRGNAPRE
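PathHunter beta-arrestin recruitment in CHO-K1 cells stably expressing ProLink-tagged GPR32. Cells were exposed to compound for 90 min at 37 C, then chemiluminescence was read after 1 h detection at ambient temperature; DMSO served as basal control.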
Hits are given with their value; - = inactive; ? = inconclusive; . = no result shown; ! = a repeat was not active. A selection: hits, their analogues and other compounds. The true share with any hit is near 3.8%. Unless noted, calls come from the whole dose curve; as a rule, active = well fitted curve in the direction sought with a large enough effect; inconclusive = small, poorly fitted or top-dose-only effect, or another doubt; inactive = no such curve, though single readings can be large; an effect the other way counts as inactive or inconclusive.

SMILES	NTMT1 inhibitor	SKOV3 invasion	TSG101-PTAP inh	B2AR arrestin ag	GALK inh	GPR32 ag
CCn1cc(C(=O)NCCc2ccc(Cl)cc2)c(=O)c2cc(S(=O)(=O)N3CCCCCC3)ccc21	?	-	-	-	-	-
CN(C)c1cc(NC(=O)CNC(C)(C)C)c(O)c2c1C[C@@H]1C[C@H]3[C@H](N(C)C)C(=O)C(C(N)=O)=C(O)[C@@]3(O)C(=O)C1=C2O	40µM	-	.	.	.	-
CCCC(=O)N(c1ccc2oc(C)c(C(C)=O)c2c1)S(=O)(=O)c1ccc(CC)cc1	-	-	-	-	-	-
CCOc1ccc(CCNC(=O)CCc2c(C)nc3c(c(C)nn3-c3ccccc3)c2C)cc1OCC	89.1µM	-	-	-	-	-
CN(C)c1cc(NC(=O)CNC(C)(C)C)c(O)c2c1C[C@H]1C[C@H]3[C@H](N(C)C)C(=O)C(C(N)=O)=C(O)[C@]3(O)C(=O)C1=C2O	40µM	.	.	.	.	.
COc1cc2ncnc(Nc3cccc(Cl)c3)c2cc1OC	25µM	-	.	.	.	-
CCc1ccc(CCOc2ccc(CC3SC(=O)NC3=O)cc2)nc1 (stereo unspecified)	32µM!	-	.	.	.	-
Cc1cccc(OCc2nc(CC(=O)Nc3ccc(C)cc3C)cs2)c1	-	-	-	-	-	-
COc1ccccc1CNC(=O)CSc1ncc2c(n1)-c1cc(Cl)ccc1N(Cc1ccccc1)S2(=O)=O	-	-	-	-	-	-
Cc1ccc(-c2csc(NC(=O)c3ccccc3NS(=O)(=O)c3ccc(C)cc3)n2)cc1	-	.	.	.	.	.
Cc1cccc(Oc2ccc3c(c2)Oc2ccccc2NC3=O)c1	?	-	-	-	-	95
CCCCCCCCCCCCCCCC[N+](C)(C)Cc1ccccc1	22µM	.	.	.	.	-
O=C(Nc1cccc(Cl)c1)C(Cc1ccccc1)n1cccc1 (stereo unspecified)	-	-	-	-	-	-
Cc1cc(C)cc(N(CC(=O)NCc2ccccc2Cl)S(=O)(=O)c2c(C)noc2C)c1	-	-	-	-	-	-
Cc1cc2n(n1)CCCN2C(=O)Nc1ccc(Cl)cc1	?	-	-	-	-	107.8
Cc1cccc(NS(=O)(=O)c2ccc3nc(-c4ccccc4)[nH]c3c2)c1C	-	-	-	-	-	86
CC(=O)Nc1cc(-c2ccccc2)nn1Cc1cccc(Cl)c1	-	-	-	-	-	-
Nc1ccc(O)c(C(=O)O)c1	39.8µM	.	.	.	.	-
CCOc1ccc(NC(=O)c2ccc3c(=O)n4c(nc3c2)CCCCC4)cc1	-	-	-	-	-	-
C#Cc1ccc(-c2ccccc2F)cc1	-	.	.	.	.	-
CC1CCN(C(=O)CSc2nnc(-c3ccccc3)o2)CC1	-	-	-	-	-	-
Cc1cccc(NC(=O)CCNS(=O)(=O)c2ccc3c(c2)CCN3C(=O)C2CC2)c1	-	-	-	-	-	-
Cc1cccc(NC(=O)c2cc(S(=O)(=O)NCc3ccc4c(c3)OCO4)ccc2F)c1C	-	-	-	-	-	-
COc1ccc(Cn2c(CCC(=O)Nc3cccc(OC)c3)nc3cccnc32)cc1	-	-	-	-	-	-
COc1cc(N2CCC(N3CCN(C)CC3)CC2)ccc1Nc1ncc(Cl)c(Nc2ccccc2P(C)(C)=O)n1	-	.	.	.	.	.
SMILES	NTMT1 inhibitor	SKOV3 invasion	TSG101-PTAP inh	B2AR arrestin ag	GALK inh	GPR32 ag
O=C(COCc1cc(-c2ccc(F)cc2)on1)Nc1cc(Cl)cc(Cl)c1	-	-	-	-	-	-
O=C1OC2(c3ccccc31)c1cc(Br)c(O)c(Br)c1Oc1c2cc(Br)c(O)c1Br	50µM	.	.	.	.	68
Cc1ccc(NS(=O)(=O)c2ccc3nc(-c4ccccc4)[nH]c3c2)c(Cl)c1	-	?	-	-	?	104
COc1cc(C(=O)Nc2ccccc2OCc2cc(=O)n3cc(C)sc3n2)cc(OC)c1OC	89µM	-	-	-	-	-
Clc1cccc(N2CCN(c3ncnc4c3nc3n4CCCC3)CC2)c1	50µM	-	-	-	-	-
CCCN1C[C@H](CSC)C[C@@H]2c3cccc4[nH]cc(c34)C[C@H]21	-	.	.	.	.	79.4!
COC(=O)c1ccc(NC(=O)C2CCN(C(=O)c3ccc(F)cc3)CC2)cc1	-	-	-	-	-	61
COc1ccc(C(CC(=O)Nc2ccc(F)c(Cl)c2)N2Cc3ccccc3C2=O)cc1OC (stereo unspecified)	89µM	-	-	-	-	-
COc1cccc(C2=CC(c3ccccc3F)n3ncc(C(=O)Nc4ccc(F)cc4)c3N2)c1 (stereo unspecified)	22.4µM	?	-	-	-	70.5
Cn1c(=O)c2c(ncn2CC(=O)Nc2cc(Cl)cc(Cl)c2)n(C)c1=O	-	-	-	-	-	-
Cc1ccc(-c2nc(CCNC(=O)C(=O)Nc3ccc(C)cc3C)cs2)cc1	-	-	-	-	-	-
O=C(COc1ccc(F)cc1)NC1CC(=O)N(c2ccc3c(c2)OCCO3)C1 (stereo unspecified)	-	-	-	-	-	115.5
COc1cccc(NC(=O)CN2C(=O)CSc3ccc(S(=O)(=O)N4CCCC4)cc32)c1	-	-	-	-	-	-
COc1ccc(OC)c(CCNC(=O)C(C)n2nc(C)c3c(C)n(-c4ccc(C)cc4)nc3c2=O)c1 (stereo unspecified)	89µM	-	-	-	-	-
O=C(NCCc1ccccc1)c1ccc2c(c1)N(Cc1ccc(F)cc1Cl)C(=O)CS2	-	-	-	-	-	108
COc1ccc(N2CCN(C(=O)CCNS(=O)(=O)c3ccc4c(c3)CCN4C(=O)C3CC3)CC2)cc1	-	-	-	-	-	-
CCc1ccc(Sc2cc(C(=O)NC(C)CC)c3ccccc3n2)cc1 (stereo unspecified)	-	-	-	-	-	74.7
COc1ccc(CNC(=O)c2ccc(CS(=O)(=O)c3ccc(OC)cc3)o2)cc1	-	-	-	-	-	-
Cc1ccc(CNC(=O)CSc2nc3n[nH]c(C)c3c(=N)n2-c2ccccc2Cl)cc1	?	-	-	-	-	-
CCOc1ccc2oc(=O)cc(CN3CCN(C(=O)c4cccc(F)c4)CC3)c2c1	-	-	-	-	-	-

High-throughput results deposited in PubChem BioAssay by National Center for Advancing Translational Sciences (NCATS).
